Bioassay records (PubChem)
ATXN viability – reduces viability in counter-screen for ATXN expression inhibitors; S2 cells (HEK-293 line with an ATXN2-luciferase reporter) viability, CellTiter-Fluor protease fluorescence, 24 h; Potency, µM (highest dose often 56.7 µM), usual class: cytotoxic; 400,000 compounds, 0.49% hits; AID 651635; note: nearly all actives have a fitted effect of over 40% in size
HT1080 IDH1KD tx – kills HT-1080 cells with IDH1 knockdown. HT-1080 IDH1 knockdown viability, ATP luminescence, 48 h. Potency, µM (top dose mostly 46.1 µM), without a hit: at the top dose activity, negative = toxicity, most hits filed as cytotoxic. 360,000 compounds, 2% hits;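 note: 0% = DMSO wells and -100% = cell-free medium wells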
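Luminescent ATP read-out (CellTiter-Glo, 10 min at room temperature) after 48 h compound exposure at 37 °C gave viability of IDH1-knockdown HT-1080 cells. Activity was normalised to DMSO and cell-free wells, then fitted as concentration-response curves.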
KB-V1 cytotox – kills drug-selected multidrug resistant KB-V1 cells; KB-V1 MDR cells viability, CellTiter-Glo, 72 h; Potency, µM (highest dose often 46.1 µM), hits mostly cytotoxic; 400,000 compounds, 3.4% hits; AID 1347076; note: % is set by controls: 0 for no effect and ±100 for the full control effect; nearly all actives have a fitted effect of over 60% in size
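Potencies derive from concentration-effect curves fitted to normalized luminescence (CellTiter-Glo) of KB-V1 cells treated for 72 h at 37 degrees C in phenol-red-free DMEM containing 10% FBS.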
HT1080NT lethal – kills 2HG-producing HT-1080-NT fibrosarcoma cells; HT-1080-NT fibrosarcoma viability, CellTiter-Glo ATP luminescence, 48 h; Potency, µM (titrated, usually from 46.1 µM), without a hit: at the highest dose activity, negative = less viability, most hits filed as cytotoxic; 360,000 compounds, 1.6% hits; AID 686970;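 note: NT is the 2HG producing partner of a matched IDH1 knockdown line; 0% = DMSO-treated cells and -100% = media-only wells without cells; nearly all actives have a fitted effect of over 55% in size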
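A 48-hour cytotoxicity screen used HT-1080-NT cells plated 2 hours before compound delivery. ATP-based CellTiter-Glo luminescence measured viability, normalized to DMSO and no-cell controls.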
ATXN2 expr inh – inhibitors of ATXN2 expression; Potency, µM (doses to about 57 µM), inactives show at the highest dose activity change, negative = inhibition, usual class: inhibitors; 360,000 compounds, 0.72% hits; AID 1745845; HEK-293 ATXN2-luciferase reporter, luminescence, 24 h; note: % is set by controls: 0 for no effect and ±100 for the full control effect; nearly all actives have a fitted effect of over 55% in size
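ATXN2-luciferase reporter cells (luciferase flanked by upstream and downstream ATXN2 gene portions) were treated 24 h at 37 °C with compounds at up to 57 uM. SteadyGlo luminescence gave expression; GF-AFC fluorescence gave viability.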
KB-3-1 cytotox – KB-3-1 parental cell cytotoxicity. 400,000 compounds, 1.4% hits. Potency, µM (top dose mostly 46.1 µM), actives largely listed as cytotoxic. AID 1347075. KB-3-1 viability, CellTiter-Glo ATP luminescence, 72 h; note: % is set by controls: 0 for no effect and ±100 for the full control effect; nearly all actives have a fitted effect of over 60% in size
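Luminescent ATP read-out (CellTiter-Glo) measures survival of drug-naive KB-3-1 cells after 72 h compound exposure at 37 °C. Titration series was screened from lowest to highest concentration, with DMSO vehicle plates as background controls.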
The depositor's hits bear a star; i = inactive; ? = inconclusive; nt = no result shown; ! = not active in a repeat; [ ] = dose if it differs, or a comment. Rows were chosen to be rich in hits. Some 6.2% of all compounds tested hit in one or more screens of this group. Calls come from the whole dose curve; as a rule, active = well fitted curve in the direction sought with a large enough effect; inconclusive = small, poorly fitted or top-dose-only effect, or another doubt; inactive = no such curve, though single readings can be large; an effect the other way counts as inactive or inconclusive. Potency is the fitted concentration of half-maximal effect.

SMILES	ATXN viability	HT1080 IDH1KD tx	KB-V1 cytotox	HT1080NT lethal	ATXN2 expr inh	KB-3-1 cytotox
O=C(COc1ccccc1C(=O)Nc1ccccc1)Nc1cccc(Cl)c1	nt	-17%	nt	-27%	nt	nt
COc1ccc(-n2ncc(C(=O)N3CCN(C(=O)c4ccco4)CC3)c2C2CCN(C(=O)OC(C)(C)C)CC2)cc1	nt	nt	?	nt	nt	i
CCc1c(C)sc2c1CCN(C(=O)Nc1ccccc1Cl)C2c1ccc(OC)cc1 (centres undefined)	?	nt	i	nt	-26%	i
COc1ccc(-c2oc3ncn4nc(COc5cccc(C)c5C)nc4c3c2-c2ccc(OC)cc2)cc1	i	nt	i	nt	-1%	i
COc1ccc(NC(=O)Cn2c(=O)n(-c3cccc(C)c3)c(=O)c3c2c2cc(C)ccc2n3C)cc1Cl	i	nt	i	nt	0%	i
CCC1=C(CC2NCCc3ccccc32)CC2c3cc(OC)c(OC)cc3CCN2C1 (centres undefined)	?	6.5µM*	?	?	8.9µM*	6.5µM*
Cc1ccc(NCC(=O)c2ccc([N+](=O)[O-])cc2)cc1	i	-21%	i	10%	21%	i
COc1ccccc1-c1nc2ccccc2nc1-c1ccccc1	i	-1%	i	-1%	-6%	i
COc1ccc(CNC(=O)CN(c2ccccc2OC)S(=O)(=O)c2ccc(C)cc2)cc1	?	nt	i	nt	-33%	i
COc1ccc(OC)c(-c2cc(C(=O)NCc3cccs3)no2)c1	i	?	16µM*	-27%	7%	i
C[C@@H]1NC(=O)[C@@H](N)CNC(=O)[C@H](C2CCNC(N)=N2)NC(=O)/C(=C/NC(N)=O)NC(=O)[C@H](CNC(=O)C[C@@H](N)CCCN)NC1=O (some centres undefined)	i	nt	nt	nt	nt	nt
O=C(c1cc(-c2cccs2)nn1-c1ccccc1)N1CCN(S(=O)(=O)c2ccccc2)CC1	i	0%	16µM*	-3%	-25%	i
O=C(COC(=O)CCC(=O)c1ccc(F)cc1)Nc1cccc(S(=O)(=O)N2CCOCC2)c1	i	-1%	i	0%	-9%	i
COC(=O)[C@@]1(Cc2ccc(OC)cc2)[C@H]2c3cc(C(=O)N4CCCC4)n(Cc4ccsc4Br)c3C[C@H]2CN1C(=O)c1ccccc1	?	?	?	?	-35%	18µM*
O=c1c2cnn(-c3ccccc3)c2nc(-c2cccs2)n1-c1cccc(Cl)c1	?	0%	10µM*	3%	-18%	?
O=C(Nc1ccccc1C(=O)N1CCOCC1)c1cccc(S(=O)(=O)N2CCCC2)c1	i	0%	9.2µM*	0%	6%	i
O=C(Nc1ccc(F)cc1)Nc1nnc(-c2ccncc2)s1	?	-2%	i	-24%	-9%	i
COC(=O)c1cc(C(=O)c2ccc(Cl)cc2)n2c(=O)/c(=C\N(C)C)sc12	i	0%	?	-8%	1%[11.3 µM]	8.2µM*
Nc1nc(=S)c2ncn([C@@H]3O[C@H](CO)[C@@H](O)[C@H]3O)c2[nH]1	i	0.92µM*	0.92µM*	1.5µM*	?	?
Cc1ccnc2c(Cl)c(Cl)ccc12	nt	nt	i	nt	nt	i
COCCNc1nc(-c2ccccc2CO)c2sc(-c3ccccc3)cc2n1	?	0.92µM*	21µM*	?	-18%	5.8µM*
CCOc1ccc(OCCNC(=O)c2ccc3c(c2)nnn3CC)cc1	i	-6%	23µM*	-6%	11%	i
O=C(Nc1ccc2oc(=O)ccc2c1)c1ccc(-c2ccccc2[N+](=O)[O-])o1	i	?	i	18µM*	-12%	i
Cc1ccsc1C=Nc1ccc(O)cc1	i	23µM*	i	-8%	-23%	i
CCN(CC)CCNc1cccc2sc3ccccc3c(=O)c12	i	-14%	?	-3%	nt	i
SMILES	ATXN viability	HT1080 IDH1KD tx	KB-V1 cytotox	HT1080NT lethal	ATXN2 expr inh	KB-3-1 cytotox
COc1ccccc1CN(Cc1nc2ccccc2c(=O)[nH]1)S(=O)(=O)c1ccc2ccccc2c1	?	6.3µM*	13µM*	?	?	i
Oc1ccc(/C(Cc2ccccn2)=N\Nc2ccccc2)c(O)c1	i	9.2µM*	?	?	nt	i
COC(=O)[C@@H]1[C@@H](C#N)C2(c3ccccc3-c3ccccc32)N(c2ccc(Cl)cc2)N1C#N	28µM*	23µM*	?	23µM*	10µM*	?
Fc1ccccc1NC(=S)N1CCN(C/C=C/c2ccccc2)CC1	i	-2%	16µM*	0%	-10%	?
C=C[C@@H]1c2cc(C)ccc2N(S(=O)(=O)c2ccc(C)cc2)[C@H](c2ccc(OC(C)=O)cc2)C1(C#N)C#N	?	6.5µM*	7.3µM*	7.3µM*	25µM*	6.5µM*!
CCOc1ccc(S(=O)(=O)NCCc2c(C)[nH]c3c(Cl)cccc23)cc1C	i	nt	i	nt	?	i
COc1cc(N2C(=O)CSC23C(=O)N(Cc2cccc(F)c2)c2ccccc23)cc(OC)c1OC (centres undefined)	i	nt	i	nt	-17%	i
COc1ccc(CCNC(=O)CCCCn2c(=O)c3ccccc3n(Cc3cc(C)ccc3C)c2=O)cc1OC	i	nt	?	nt	0%	i
CC(/C=C/c1ccco1)=N\NC(=O)c1cccc(Cl)c1	i	?	?	-22%	-9%	i
O=C(CNC(=O)c1cccc(S(=O)(=O)N2CCc3ccccc32)c1)Nc1ccccc1Br	i	-13%	9.2µM*	-7%	-18%	i
O=C(c1ccc(Br)cc1)c1cc([N+](=O)[O-])ccc1N1CCCCC1	?	2.1µM*	?	1.8µM*	-24%	1µM*
CN(C)CCCN(C(=O)c1cccs1)c1nc(-c2ccccc2)cs1	i	?	9.2µM*	?	-9%	i
COc1ccc(CNC(=O)c2ccc3nc(CCc4ccccc4)oc3c2)cc1OC	?	nt	?	nt	28µM*	i
OC(CN1CCN(c2ccccc2)CC1)Cn1c2ccccc2c2ccccc21 (centres undefined)	i	0%	i	6%	-13%	?
CCCCc1cc(=O)oc2cc(OCC(=O)N(CC)CC)ccc12	i	5%	7.3µM*	3%	3%	i
O=C(COC(=O)c1cc(-c2cccs2)nc2ccccc12)c1ccc(Br)cc1	i	nt	i	nt	4%	i
CCn1c(C)nc2cc(-c3nc4n(n3)Cc3ccccc3-4)ccc21	i	1.8µM*	?	2.1µM*	0.4µM*	5.8µM*
O=S(=O)(Nc1nc2ccccc2nc1Nc1ccc2c(c1)OCO2)c1ccccc1	?	0%	5.2µM*	2%	3%	i
COc1ccc(F)c(CN2CCOc3ccc(CN4CCC(O)(c5cccnc5)CC4)cc3C2)c1	i	nt	nt	nt	nt	nt
